Bioassay records deposited in PubChem by National Center for Advancing Translational Sciences (NCATS).
Rows were chosen to be rich in hits. Some 2.5% of all compounds tested hit in one or more screens of this group.
L3MBTL1 inh = blocks human L3MBTL1; Q9Y468; AlphaScreen L3MBTL1–H3K9me1 peptide binding; Potency, µM (highest dose often 57.1 µM), hits mostly inhibitors; actives 0.66% (n = 230,000); AID 485360; also: nearly all actives have a fitted effect of over 60% in size
Target sequence (Q9Y468 whole entry, looked up): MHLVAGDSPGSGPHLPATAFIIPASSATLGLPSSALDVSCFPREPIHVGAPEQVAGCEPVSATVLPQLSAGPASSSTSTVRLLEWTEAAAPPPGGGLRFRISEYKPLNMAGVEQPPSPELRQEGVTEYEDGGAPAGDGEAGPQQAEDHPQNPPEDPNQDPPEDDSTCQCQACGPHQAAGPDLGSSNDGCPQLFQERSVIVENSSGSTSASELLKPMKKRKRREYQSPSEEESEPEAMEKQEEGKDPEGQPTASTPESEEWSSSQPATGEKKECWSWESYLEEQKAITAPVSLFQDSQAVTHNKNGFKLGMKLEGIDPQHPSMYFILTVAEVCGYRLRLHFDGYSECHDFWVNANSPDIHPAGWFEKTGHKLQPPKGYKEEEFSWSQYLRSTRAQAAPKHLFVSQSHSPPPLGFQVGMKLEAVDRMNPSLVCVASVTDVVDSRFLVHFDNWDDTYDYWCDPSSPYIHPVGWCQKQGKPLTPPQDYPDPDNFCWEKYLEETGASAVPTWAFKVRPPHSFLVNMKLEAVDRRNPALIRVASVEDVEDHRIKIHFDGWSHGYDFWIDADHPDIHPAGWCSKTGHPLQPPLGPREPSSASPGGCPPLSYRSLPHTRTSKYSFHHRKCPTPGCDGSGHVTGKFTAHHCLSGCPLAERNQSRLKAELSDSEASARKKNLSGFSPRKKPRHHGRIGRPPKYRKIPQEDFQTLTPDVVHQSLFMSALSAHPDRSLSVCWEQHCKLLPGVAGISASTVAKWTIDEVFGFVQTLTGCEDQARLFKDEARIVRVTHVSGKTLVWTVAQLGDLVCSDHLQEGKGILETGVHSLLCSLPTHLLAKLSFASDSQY
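First, the protein-peptide complex forms for 30 min at room temperature (L3MBTL1 50 nM, biotinylated H3K9me1 peptide 75 nM). Next, compounds are pin-transferred and incubated 30 min. Finally, AlphaScreen beads are added and read after 30 min.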
POLH inh = blocks human DNA polymerase eta activity. Q9Y253. recombinant Pol eta, fluorescent DNA replication assay. Potency, µM (series often up to 114 µM), usual class: inhibitors. actives 1.2% (n = 390,000). AID 588591
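Fluorescent replication assay: 50 nM final substrate added after a 15 min room-temperature compound preincubation with 10 nM enzyme. Signal taken at 0 min and again at 10 min.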
POLB inh = inhibitors of human DNA polymerase beta; Potency, µM (series often up to 114 µM), usual class: inhibitors; actives 1.3% (n = 340,000); Pol beta primer extension/strand displacement, fluorescence kinetic; P06746
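Curves were derived by four-parameter Hill fits of normalized qHTS data. The kinetic fluorescent primer-extension read was taken at 0 and 10 min after 50 nM substrate, following a 15 min room-temperature preincubation of 10 nM enzyme with compounds.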
Pol kappa inh = blocks human DNA polymerase kappa activity | Potency, µM (top dose mostly 107 µM), hits mostly inhibitors | Q9UBT6 | purified Pol kappa, fluorescent DNA synthesis assay, 10 min | actives 0.53% (n = 400,000)
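Kinetic fluorescence readout at 0 and 10 min followed reaction start with substrate at 50 nM final. Beforehand, enzyme (10 nM Pol kappa) stood 15 min with compound at room temperature; buffer-only wells were negative controls.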
APE1 inh = blocks human APE1 abasic DNA cleavage. recombinant APE1, TAMRA/BHQ-2 abasic DNA cleavage fluorescence. P27695. AID 2517. Potency, µM (titrated, usually from 65.8 µM), actives largely listed as inhibitors. actives 0.35% (n = 350,000); also: nearly all actives have a fitted effect of over 55% in size
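Step 1: APE1 (0.75 nM) with compound, 15 min RT. Step 2: add 50 nM fluorophore/quencher THF duplex. Step 3: three fluorescence reads 60 s apart (525/598 nm); read 3 minus read 1 = reaction progress.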
POLI inh = inhibitors of human DNA polymerase iota; Q9UNA4; Pol iota fluorescent replication assay, 10 min; Potency, µM (series often up to 115 µM), usual class: inhibitors; actives 1% (n = 390,000); AID 588590
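Fluorescent replication assay read twice, at 0 min and 10 min after adding 50 nM (final) substrate. Enzyme (10 nM) and compounds were first incubated 15 min at room temperature; enzyme-free buffer wells were negative controls.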
Hits are given with their value; [ ] = another dose, or the depositor's remark. Calls follow the shape of the dose curve; as a rule, active = well fitted curve in the direction sought with a large enough effect; inconclusive = small, poorly fitted or top-dose-only effect, or another doubt; inactive = no such curve, though single readings can be large; an effect the other way counts as inactive or inconclusive.

Results for COc1ccc(CC(=O)O)cc1O ?
L3MBTL1 inh: inactive; POLH inh: inactive; POLB inh: inactive; Pol kappa inh: inactive; APE1 inh: inactive; POLI inh: inactive

Results for COc1ccc2nnc(-c3ccccc3)n2n1 ?
POLH inh: inactive; POLB inh: inactive; Pol kappa inh: inactive; APE1 inh: inactive; POLI inh: 89µM

Results for Cc1c(OCC(=O)N[C@H](C(=O)O)c2ccccc2)ccc2c3c(c(=O)oc12)CCCC3 ?
POLH inh: 56µM; POLB inh: inconclusive; Pol kappa inh: inconclusive; APE1 inh: inactive; POLI inh: inconclusive

Results for COc1ccc(NS(=O)(=O)c2c(C)[nH]c(=O)[nH]c2=O)cc1OC ?
POLH inh: inactive; POLB inh: inactive; Pol kappa inh: inactive; APE1 inh: inactive; POLI inh: inactive

What do the screens show for `COc1cc(OC)c(S(=O)(=O)NCc2ccco2)cc1S(=O)(=O)NCc1ccco1`?
L3MBTL1 inh: inactive; POLH inh: inactive; POLB inh: inactive; Pol kappa inh: inactive; APE1 inh: inactive; POLI inh: inactive

Results for CCN(CC)C(=O)c1cccc(NC(=O)CCc2nc3sc4c(c3c(=O)[nH]2)CCCC4)c1 ?
L3MBTL1 inh: inactive; POLH inh: inactive; Pol kappa inh: inactive; APE1 inh: inactive; POLI inh: inconclusive

What do the screens show for `Cc1ccc2nc(-c3ccc(N4C(=NC(=O)CCC(=O)O)SC5CS(=O)(=O)CC54)cc3)sc2c1` (stereo not drawn)?
L3MBTL1 inh: 13µM; POLH inh: 3.5µM; POLB inh: inconclusive; Pol kappa inh: inconclusive; APE1 inh: inconclusive; POLI inh: inconclusive

What do the screens show for `Cc1ccc(S(=O)(=O)N2CCOCC2)cc1NC(=O)COC(=O)CCC(=O)c1ccc(F)cc1`?
L3MBTL1 inh: inactive; POLH inh: inactive; Pol kappa inh: inactive; APE1 inh: inactive; POLI inh: inactive

What do the screens show for `O=C(COc1ccccc1F)Nc1c(C(=O)Nc2cccc(F)c2)oc2ccccc12`?
POLH inh: inactive; POLB inh: inactive; Pol kappa inh: inactive; POLI inh: inactive

What do the screens show for `CSc1nc(N)nc2c1ncn2C1OC(CO)CC1O` (stereo not drawn)?
POLH inh: inactive; Pol kappa inh: inactive; POLI inh: inactive

How did CCOc1ccc(C(=O)Nc2ccc(N3CCN(C(=O)c4ccco4)CC3)cc2)cc1Br do in these assays?
POLH inh: inconclusive; Pol kappa inh: inactive; POLI inh: 25.1µM

What do the screens show for `CC(=O)c1ccc(NC(=O)CSc2ccc3nnc(-c4ccccn4)n3n2)cc1`?
POLH inh: inconclusive; POLB inh: 50.1µM; Pol kappa inh: inactive; APE1 inh: inactive; POLI inh: inactive

What do the screens show for `CCCC1Cc2nc(Cl)c(C#N)cc2CO1` (stereo not drawn)?
L3MBTL1 inh: inactive; POLH inh: inconclusive; POLB inh: 45µM; Pol kappa inh: inactive; APE1 inh: inactive; POLI inh: inconclusive

Results for NC(=O)c1cc[n+](CC2=C(C(=O)O)N3C(=O)[C@@H](NC(=O)C(c4ccccc4)S(=O)(=O)[O-])[C@H]3SC2)cc1 (stereo partly drawn) ?
L3MBTL1 inh: inactive; POLH inh: inactive; POLB inh: inactive; Pol kappa inh: 1µM; APE1 inh: inactive; POLI inh: 0.79µM

What do the screens show for `Cn1nc(-c2ccncc2)nc2c(=O)n(C)c(=O)nc1-2`?
Pol kappa inh: inactive; POLI inh: inactive

How did Cc1[nH]c2ccccc2c1N=Nc1ccccc1C(=O)O do in these assays?
L3MBTL1 inh: inconclusive; POLH inh: 35µM; POLB inh: 32µM; Pol kappa inh: inconclusive; APE1 inh: inactive; POLI inh: inconclusive

Results for CCOc1cc(C(c2c(C)[nH]n(-c3ccccc3)c2=O)c2c(C)[nH]n(-c3ccccc3)c2=O)ccc1O ?
POLH inh: inactive; POLB inh: inactive; Pol kappa inh: inactive; POLI inh: 1.58µM

What do the screens show for `O=C(O)CCC(=O)Nc1ccccc1N1CCOCC1`?
POLH inh: inactive; POLB inh: inactive; Pol kappa inh: inactive; APE1 inh: inactive; POLI inh: inactive

Results for COC(=O)C(C)Oc1ccc2c(c1)O/C(=C\c1ccco1)C2=O (stereo not drawn) ?
POLH inh: 45µM; POLB inh: inconclusive; Pol kappa inh: inconclusive; APE1 inh: inactive; POLI inh: 45µM

What do the screens show for `Cc1c(NS(=O)(=O)c2cccc(C(=O)NC(C)c3ccccc3)c2)c(=O)n(-c2ccccc2)n1C` (stereo not drawn)?
POLH inh: inactive; Pol kappa inh: inactive; POLI inh: inactive

Results for O=C(C[n+]1ccccc1Br)c1ccc(I)cc1 ?
Pol kappa inh: inactive; POLI inh: inactive

What do the screens show for `CC(=O)N1CCCc2cc(S(=O)(=O)N(C)CC(=O)Nc3cccc(C)c3C)ccc21`?
POLH inh: inactive; POLB inh: inactive; Pol kappa inh: inactive; POLI inh: inactive

Results for C=CCNC(=O)c1c(CS(=O)(=O)c2ccccc2)noc1C(=O)NCc1ccccc1 ?
L3MBTL1 inh: inactive; POLH inh: inactive; Pol kappa inh: inactive; APE1 inh: inactive; POLI inh: inactive

Results for CCN(CC)CCCNC(=S)N(CCCO)Cc1cc2cc3c(cc2[nH]c1=O)OCO3 ?
L3MBTL1 inh: inactive[2.29 µM]; POLH inh: inactive; POLB inh: inconclusive; Pol kappa inh: inactive; APE1 inh: inactive; POLI inh: inactive

Results for COc1ccc2c(c1)Cc1sc(NC(=O)c3cccc(C)c3)nc1-2 ?
POLB inh: inactive; Pol kappa inh: inactive; POLI inh: 8.9µM

What do the screens show for `C[C@@H]1CCN(C(=O)[C@H](CCCNC(=N)N)NS(=O)(=O)c2cccc3c2NC[C@H](C)C3)[C@@H](C(=O)O)C1`?
Pol kappa inh: inactive

How did O=C(O)C1Cc2ccccc2CN1S(=O)(=O)c1ccccc1 (stereo not drawn) do in these assays?
POLH inh: 79.4µM; POLB inh: inactive; Pol kappa inh: inactive; APE1 inh: inactive; POLI inh: inactive

What do the screens show for `O=c1cc(CSc2ccc(Cl)cc2)[nH]c2[nH]n(-c3ccccc3)c(=O)c12`?
L3MBTL1 inh: inconclusive; POLH inh: inactive; POLB inh: 39.8µM; Pol kappa inh: inconclusive; APE1 inh: inactive; POLI inh: inconclusive

Results for O=C(O)c1c2c(nc3ccc(S(=O)(=O)N4CCC(C(=O)N5CCCCC5)CC4)cc13)CCCC2 ?
POLH inh: 32µM; POLB inh: inactive; Pol kappa inh: inconclusive; APE1 inh: inactive; POLI inh: inconclusive
